Only some compounds are listed: those with a hit (about 2.1% of all), similar ones and a draw of the others.
PLAP act: activators of human placental alkaline phosphatase; P05187; purified PLAP enzyme, luminescent substrate read-out; stronger effect = higher value; activation fold at 20 µM; 96,000 compounds, 1.2% hits; AID 696; in the data active means activation fold above about 2
TNAP act DEA: activates human TNAP at intermediate phosphate acceptor concentration; P05186; purified TNAP, CDP-star luminescence, 100 mM DEA, 30 min; stronger effect = higher value; scale: 0 levamisole-inhibited, 1 vehicle-only enzyme; activation factor at 20 µM; 64,000 tested, under 10 active;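 active means activation factor of at least 2 at 20 µM, relative to controls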
Target sequence (P05186 whole entry, looked up): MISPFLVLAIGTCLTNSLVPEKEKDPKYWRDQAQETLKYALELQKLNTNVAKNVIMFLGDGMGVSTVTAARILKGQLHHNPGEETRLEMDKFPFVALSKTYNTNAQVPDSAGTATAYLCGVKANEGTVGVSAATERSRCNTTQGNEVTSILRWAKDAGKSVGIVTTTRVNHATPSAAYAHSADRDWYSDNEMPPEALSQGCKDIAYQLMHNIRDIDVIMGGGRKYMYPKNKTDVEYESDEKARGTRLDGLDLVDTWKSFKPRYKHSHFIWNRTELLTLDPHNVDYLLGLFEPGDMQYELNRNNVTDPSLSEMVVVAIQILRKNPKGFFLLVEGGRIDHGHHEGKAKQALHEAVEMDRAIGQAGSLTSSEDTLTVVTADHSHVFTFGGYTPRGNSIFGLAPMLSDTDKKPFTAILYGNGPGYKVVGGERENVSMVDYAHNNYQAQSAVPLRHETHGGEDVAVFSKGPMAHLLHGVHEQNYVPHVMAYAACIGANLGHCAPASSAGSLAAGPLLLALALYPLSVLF
IL1B NFkB inh: blocks IL-1B driven NFkB nuclear translocation in HUVEC cells; HUVEC IL-1B NFkB p65 nuclear translocation imaging; inhibition, % at 2 µM; 94,000 compounds, 0.43% hits;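 active means inhibition above about 30% together with a positive call from visual inspection of the well image, limit read from the data; inconclusive means inhibition above a set limit but visual check negative; inactive means inhibition not above a set limit, visual check negative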;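 further: nuclear over cytoplasmic p65 intensity ratio measured by imaging; 0% = IL-1B stimulated DMSO wells and 100% = unstimulated DMSO wells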
IL1B cytotox: toxic to HUVEC cells under IL-1B stimulation; HUVEC cell count loss, Hoechst imaging, IL-1B stimulated; cell count reduction, % at 2 µM; 94,000 compounds, 0.41% hits; AID 845;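 active means cell count reduction more than 3 SD above the screen-wide mean, cut at about 70% in these data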;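 further: normalized per plate to untreated control cells as the no-loss baseline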
IL1B NFkB pot: enhances IL-1B driven NFkB nuclear translocation. activation, % at 2 µM. HUVEC IL-1B NFkB p65 nuclear translocation imaging. 94,000 compounds, 0.3% hits. AID 819;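 active means activation above 40%, about the mean plus 3 SD, also judged a hit on visual image review; inconclusive means activation above 40% but not a hit on visual review; inactive means activation not above 40% and no visual hit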;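 further: percent activation is computed from the nuclear over cytoplasmic p65 intensity ratio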
* marks the source's active call; other numbers are inactive results; u = inconclusive; x = no result given.

SMILES	PLAP act	TNAP act DEA	IL1B NFkB inh	IL1B cytotox	IL1B NFkB pot
COc1ccc(C(=O)NNC(=S)NC2CCCCC2)cc1OC	2.5*	x	3.5	-23.9	-3.5
N#C/C(=C\c1cccs1)C(=O)NCC1CCCO1 (configuration not stated)	0.8	x	-1.5	-2.2	1.5
Cc1ccc(Oc2ccccc2/C=C/C(=O)O)cc1	0.9	x	x	x	x
COc1cccc(N2C(=O)N(c3ccccc3Cl)C3CS(=O)(=O)CC32)c1 (configuration not stated)	0.8	0.8	-13.6	-115.4	13.6
Cn1c(-c2c(N)n(CCCc3ccccc3)c3nc4ccccc4nc23)nc2ccccc21	1.5	x	10.1	9.7	-10.1
COCCNC(=O)c1ccc2c(=O)n(Cc3ccco3)c(SCC(=O)NC3CCCC3)nc2c1	2.2*	x	8.8	36.4	-8.8
CCC(c1nnc(SCC(=O)Nc2ccc(C(=O)Nc3ccccc3OC)cc2)o1)N(C)C (configuration not stated)	2.3*	0.9	-11.3	10.3	11.3
CCc1ccc(OCC(=O)N/N=C2\CC(=O)c3ccccc32)cc1	2.4*	x	-0.3	11.8	0.3
O=C(O)C1CCCN(S(=O)(=O)c2ccc(Cl)s2)C1 (configuration not stated)	1	0.8	-50.3	-27.3	u
COc1ccc(CNC(=O)COC(=O)c2cc(-c3cccs3)nc3ccccc23)cc1OC	1.4	x	8.0	6.2	-8.0
COc1ccc(C2=NOC(C(=O)Nc3cccnc3)C2)cc1 (configuration not stated)	1	x	1.3	15.2	-1.3
CCOc1cc(S(=O)(=O)NCCc2cccc(C)c2)c(OCC)cc1-n1cnnn1	1.4	0.9	35.3*	17.1	-35.3
CCC(Sc1ccc2nnc(-c3ccc(F)cc3)n2n1)C(=O)OC (configuration not stated)	1.4	0.8	3.2	82.2*	-3.2
Oc1ccc(N2CCN(C(=S)NCCc3ccccc3)CC2)cc1	1	x	-0.9	-80.9	0.9
Oc1ccc(N=Nc2n[nH]c(-c3ccc(Cl)cc3)n2)cc1	0.7	x	-3.3	-42.9	3.3
Cc1nc2nc(SCC(N)=O)[nH]c2cc1Br	2.2*	0.9	-13.3	-27.5	13.3
O=C(NCc1ccccc1)c1cnsn1	1.1	0.9	-14.8	89.3*	14.8
COc1ccc(C2(O)CCN(CC(=O)Nc3nccs3)CC2)c(OC)c1	2.4*	0.9	-24.0	25.5	24.0
CCCCCOc1ccc(CSc2ncn[nH]2)cc1	x	x	-4.3	-8.8	4.2
O=C(Nc1ccc2nc(-c3ccccc3)[nH]c2c1)c1cccs1	0.9	x	-8.6	-100.0	8.6
CCc1cc(C(=O)NNC(=S)Nc2cccc(C)c2)cs1	x	x	-7.3	4.4	7.3
Cc1ccc(-c2nc(NC(=O)c3nn(C)cc3[N+](=O)[O-])sc2C)cc1C	1.7	x	45.2*	66.2	-45.2
COc1ccc(-c2cc(NCc3ccccn3)n3ncnc3n2)cc1	x	2*	x	x	x
Cc1ccc(S(=O)(=O)NCc2nc3ccccc3[nH]2)cc1	2.3*	1.1	-5.5	-7.3	5.5
CCOC(=O)c1c(NC(=O)COC)sc(C)c1C	x	x	-49.3	-25.1	49.3*
SMILES	PLAP act	TNAP act DEA	IL1B NFkB inh	IL1B cytotox	IL1B NFkB pot
CCOC(=O)C[n+]1c(C)sc2ccc(OC)cc21	1.4	x	43.3*	-21.4	-43.3
c1ccc(CNc2c3c(nc4ncnn24)CCCC3)nc1	2.5*	1.5	-5.9	-11.5	5.9
O=C1C=C(NCc2ccco2)CC(c2ccc(Cl)cc2)C1 (configuration not stated)	0.7	0.9	12.2	86.3*	-12.2
O=C(NC(=S)Nc1cc(C(F)(F)F)ccc1Cl)c1ccccc1	0.9	x	78.9*	1.0	-78.9
Cc1ccc(C(=O)N2CCN(c3ccc(Cl)cc3)CC2)cc1	0.8	0.9	15.8	88.1*	-15.8
O=C(NC1CCCC1)c1ccc(CS(=O)(=O)c2ccc(Br)cc2)o1	0.8	0.6	-3.6	-52.4	3.6
Cc1ccc2[nH]c(=O)c(C(c3nnnn3CC3CCCO3)N3CCCc4ccccc43)cc2c1 (configuration not stated)	1.5	1	-7.1	-15.7	7.1
COC(=O)C1=C(C)NC(=O)NC1c1cccc(OC)c1OCc1ccccc1 (configuration not stated)	1.3	x	0.2	16.1	-0.2
O=C(O)c1ccccc1CSc1ncn[nH]1	1.2	x	-9.1	13.9	9.1
CC1CCN(c2c(NCc3ccc(C(=O)NCC4COc5ccccc5O4)cc3)c(=O)c2=O)CC1 (configuration not stated)	x	1.1	11.6	8.4	-11.6
CCCCNC(=O)CCC(=O)Nc1ncc(-c2ccc(C)cc2)n1C	2*	0.9	20.0	-6.3	-20.0
